Measured values from PubChem BioAssay (NCATS).
Inconclusive results are not listed. Activity calls are given as the source filed them. Calls follow the shape of the dose curve; as a rule, active = well fitted inhibition curve with a large enough effect; inconclusive = small, poorly fitted or top-dose-only effect; inactive = flat fitted curve, though single readings scatter.

Tests used:
Test in all cases: qHTS profiling for inhibitors of Plasmodium falciparum proliferation (AID 504749); also: nearly all actives have a fitted effect of over 60% in size
3D7 = conditions: P. falciparum in erythrocytes, SYBR Green DNA, 72 h; series mostly up to 28.7 µM
How it was run: (§1)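 Infected RBCs, 0.3% parasitemia/2.5% Hct final; cpd 72 h, 37 C, 5% CO2; lysis buffer with saponin/triton/SYBR Green I, o/n RT dark; FI 485/535; norm. to artemisinin (0.29 uM) and DMSO.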

C2A = conditions: P. falciparum in erythrocytes, SYBR Green DNA, 72 h; series mostly up to 28.7 µM
How it was run: as §1

CP185 = conditions: P. falciparum in erythrocytes, SYBR Green DNA, 72 h; series mostly up to 28.7 µM
How it was run: as §1

CP237 = conditions: P. falciparum in erythrocytes, SYBR Green DNA, 72 h; series mostly up to 28.7 µM
How it was run: as §1

CP238 = conditions: P. falciparum in erythrocytes, SYBR Green DNA, 72 h; series mostly up to 28.7 µM
How it was run: as §1

CP262 = conditions: P. falciparum in erythrocytes, SYBR Green DNA, 72 h; series mostly up to 28.7 µM
How it was run: as §1

CP265 = conditions: P. falciparum in erythrocytes, SYBR Green DNA, 72 h; series mostly up to 12.8 µM
How it was run: as §1

CP266 = conditions: P. falciparum in erythrocytes, SYBR Green DNA, 72 h; series mostly up to 12.8 µM
How it was run: as §1

CP268 = conditions: P. falciparum in erythrocytes, SYBR Green DNA, 72 h; series mostly up to 28.7 µM
How it was run: as §1

CP269 = conditions: P. falciparum in erythrocytes, SYBR Green DNA, 72 h; series mostly up to 28.7 µM
How it was run: as §1

CP286 = conditions: P. falciparum in erythrocytes, SYBR Green DNA, 72 h; series mostly up to 28.7 µM
How it was run: as §1

CP305 = conditions: P. falciparum in erythrocytes, SYBR Green DNA, 72 h; series mostly up to 28.7 µM
How it was run: as §1

CP325 = conditions: P. falciparum in erythrocytes, SYBR Green DNA, 72 h; series mostly up to 28.7 µM
How it was run: as §1

DIV30 = conditions: P. falciparum in erythrocytes, SYBR Green DNA, 72 h; series mostly up to 28.7 µM
How it was run: as §1

ECU = conditions: P. falciparum in erythrocytes, SYBR Green DNA, 72 h; series mostly up to 28.7 µM
How it was run: as §1

GB4 = conditions: P. falciparum in erythrocytes, SYBR Green DNA, 72 h; series mostly up to 28.7 µM
How it was run: as §1

HB3 = conditions: P. falciparum in erythrocytes, SYBR Green DNA, 72 h; series mostly up to 28.7 µM
How it was run: as §1

P93_24 = conditions: P. falciparum in erythrocytes, SYBR Green DNA, 72 h; series mostly up to 28.7 µM
How it was run: as §1

PAD = conditions: P. falciparum in erythrocytes, SYBR Green DNA, 72 h; series mostly up to 28.7 µM
How it was run: as §1

PC26 = conditions: P. falciparum in erythrocytes, SYBR Green DNA, 72 h; series mostly up to 28.7 µM
How it was run: as §1

Measured: Potency

C[C@]12CC[C@H]3[C@@H](CCC4=CC(=O)CC[C@@]43C)[C@@H]1CC[C@@H]2O
inactive: all assays above
